# A number with no mark means an inactive call. Inconclusive results are not listed. Entries that show only a call come without a potency. Active and inactive are the calls of the source. Unless noted, the call rests on the fitted dose curve; in most records, active means well fitted curve in the direction sought with a large enough effect in the repeat runs; inconclusive means weak or mixed curves; inactive means no such curve, though single readings can be large; an effect the other way counts as inactive or inconclusive.
# Experiments:
# [1] = qHTS assay to identify small molecule agonists of the hypoxia (HIF-1) signaling pathway - cell viability counter screen (AID 1224844; calls by dose curve; further: nearly all actives have a fitted effect of over 50% in size)
# Outline: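 Tox21 10K compounds were added to HRE-bla ME-180 cells (0.5% dialyzed FBS) and incubated 17 hrs at 37C; ATP-based CellTiter-Glo luminescence then reported cell viability in the same wells.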
# [2] = qHTS assay to identify small molecule agonists of H2AX (AID 1224845; active means well fitted activation curve with a large enough effect in the signal ratio in the repeat runs, not every such curve was filed as active; the % refers to the signal ratio; further: potency means the concentration at half of the fitted maximal effect)
# Outline: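 Phospho-H2AX Ser139 measured by HTRF (ex 320 nm; em 665 and 620 nm) after 24 hr antibody incubation. Compounds, 15 concentrations, 0.76% DMSO, were applied to CHO-K1 cells for 3hr at 37C before lysis.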
# [3] = qHTS assay to identify small molecule agonists of the hypoxia (HIF-1) signaling pathway (AID 1224846; active means well fitted activation curve with a large enough effect in the signal ratio in the repeat runs, not every such curve was filed as active; the % refers to the signal ratio)
# Outline: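 Steps: seed ME-180 HRE-bla cells (2,000/well, 0.5% dialyzed FBS); incubate 5 hrs at 37C; pin-transfer compounds or DMSO; incubate 17 hrs; add LiveBLAzer B/G substrate CCF4-AM; measure reporter activation by FRET.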
# [4] = qHTS RealTime-Glo MT Cell Viability Assay in HepG2 cells - 24 hour (AID 1224867); further: nearly all actives have a fitted effect of over 50% in size
# Outline: (§1)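 Luminescence read-out: viable HepG2 cells reduce a prosubstrate to a NanoLuc substrate, giving a signal proportional to live cell number. Reads taken at 0, 8, 16, 24, 32 and 40 h of compound exposure at 37 C.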
# [5] = qHTS RealTime-Glo MT Cell Viability Assay in HEK293 cells - 32 hour (AID 1224868); further: nearly all actives have a fitted effect of over 50% in size; further: potency means the concentration at half of the fitted maximal effect
# Outline: (§2)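 Nonlytic real-time viability readout: viable cells convert prosubstrate to NanoLuc substrate, giving luminescence proportional to live cell number. HEK293, 600 cells/well, compound added after 5 h, continuous culture at 37 C.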
# [6] = A CellTox Green Cytotoxicity Assay to monitor cytotoxicity in HEK293 cells - 0 hour (AID 1224869); further: nearly all actives have a fitted effect of over 50% in size
# Outline: (§3)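 Cytotoxicity was tracked continuously in HEK293 cells by a DNA-binding dye excluded from viable cells. Compounds were transferred in DMSO 5 h after seeding; fluorescence was recorded at intervals up to 40 h.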
# [7] = qHTS RealTime-Glo MT Cell Viability Assay in HepG2 cells - 40 hour (AID 1224870); further: nearly all actives have a fitted effect of over 50% in size
# Outline: (§4)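 Real-time viability: cells seeded at 600 per well together with NanoLuc and cell-permeant prosubstrate, compounds added after 5 h incubation. Luminescence tracked at 0, 8, 16, 24, 32 and 40 h of exposure.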
# [8] = A CellTox Green Cytotoxicity Assay to monitor cytotoxicity in HEK293 cells - 40 hour (AID 1224871); further: nearly all actives have a fitted effect of over 45% in size; further: potency means the concentration at half of the fitted maximal effect
# Outline: as §3
# [9] = qHTS RealTime-Glo MT Cell Viability Assay in HEK293 cells - 16 hour (AID 1224872)
# Outline: as §2
# [10] = qHTS RealTime-Glo MT Cell Viability Assay in HepG2 cells - 8 hour (AID 1224873); further: nearly all actives have a fitted effect of over 55% in size
# Outline: as §4
# [11] = qHTS RealTime-Glo MT Cell Viability Assay in HEK293 cells - 40 hour (AID 1224874); conditions: RealTime-Glo luminescence; max response: active compounds read low; further: nearly all actives have a fitted effect of over 50% in size; further: potency means the concentration at half of the fitted maximal effect
# Outline: (§5)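 Nonlytic bioluminescent viability monitoring. HEK293 at 600 cells/well with reagent; 5 h settle; compound transfer by pintool; plates held at 37 C and read at set time points.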
# [12] = A CellTox Green Cytotoxicity Assay to monitor cytotoxicity in HEK293 cells - 24 hour (AID 1224875); further: nearly all actives have a fitted effect of over 45% in size
# Outline: as §3
# [13] = A CellTox Green Cytotoxicity Assay to monitor cytotoxicity in HepG2 cells - 24 hour (AID 1224878); further: nearly all actives have a fitted effect of over 45% in size; further: potency means the concentration at half of the fitted maximal effect
# Outline: (§6)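 Real-time, homogeneous cytotoxicity readout: dead-cell DNA staining by CellTox Green in HepG2 monolayers, fluorescence measured at timed intervals up to 40 h of continuous compound exposure.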
# [14] = A CellTox Green Cytotoxicity Assay to monitor cytotoxicity in HepG2 cells - 40 hour (AID 1224879); further: nearly all actives have a fitted effect of over 40% in size; further: potency means the concentration at half of the fitted maximal effect
# Outline: as §6
# [15] = qHTS RealTime-Glo MT Cell Viability Assay in HEK293 cells - 0 hour (AID 1224880); further: top concentration of the series differs between compounds; nearly all actives have a fitted effect of over 45% in size
# Outline: as §5
# [16] = qHTS RealTime-Glo MT Cell Viability Assay in HepG2 cells - 32 hour (AID 1224877); further: nearly all actives have a fitted effect of over 55% in size; further: potency means the concentration at half of the fitted maximal effect
# Outline: as §1
# [17] = qHTS assay to identify small molecule antagonists of the estrogen related receptor (ERR) signaling pathway from Tox21 library (AID 1224848); further: nearly all actives have a fitted effect of over 50% in size
# Outline: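 Antagonist-mode screen of the Tox21 10K library in an NTP-provided ERR reporter cell line; 18 h compound exposure at 37 C, luminescence measured with ONE-Glo.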
# [18] = qHTS assay to identify small molecule agonists of the estrogen related receptor (ERR) signaling pathway from Tox21 library (AID 1224849; calls by dose curve; further: nearly all actives have a fitted effect of over 15% in size); conditions: ERR reporter cell line, ONE-Glo luciferase, 18 h; at 92.4 µM (top of the series) unless noted
# Outline: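 Agonist signal is luciferase luminescence from an ERR reporter cell line treated 18 h at 37 C with DMSO-dissolved compounds, read 30 min after ONE-Glo addition at room temperature.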
# [19] = A CellTox Green Cytotoxicity Assay to monitor cytotoxicity in HepG2 cells - 16 hour (AID 1224876); further: nearly all actives have a fitted effect of over 45% in size
# Outline: as §6
# [20] = qHTS assay to identify small molecule agonists of H2AX - cell viability counter screen (AID 1224847; calls by dose curve;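 further: wild-type CHO-K1 cells; top concentration of the series differs between compounds; nearly all actives have a fitted effect of over 30% in size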)
# Outline: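 CHO-K1 wt, 1000 cells/well, o/n 37C; cpds 15 conc, 3 h 37C, 0.76% DMSO; CellTiter-Glo, 30 min RT, luminescence.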
smiles,measurement,setting,value
N#CCc1cccc(C(F)(F)F)c1,Potency,[1],inactive
same,Potency,[2],inactive
same,outcome,[3],inactive
same,Potency,[4],inactive
same,Potency,[5],inactive
same,Potency,[6],inactive
same,Potency,[7],inactive
same,Potency,[8],inactive
same,Potency,[9],inactive
same,Potency,[10],inactive
same,max response,[11],10.3%
same,Potency,[12],inactive
same,Potency,[13],inactive
same,Potency,[14],inactive
same,Potency,[15],inactive
Cc1cccc(C(C)(C)C)c1O,Potency,[1],inactive
same,Potency,[2],inactive
same,outcome,[3],inactive
same,Potency,[4],inactive
same,Potency,[5],inactive
same,Potency,[6],inactive
same,Potency,[7],inactive
same,Potency,[9],inactive
same,Potency,[10],inactive
same,max response,[11],-2.49%
same,Potency,[16],inactive
same,Potency,[13],inactive
same,Potency,[15],inactive
CCCCCCCCN(C)C,Potency,[1],inactive
same,Potency,[2],inactive
same,outcome,[3],inactive
same,Potency,[17],inactive
same,"activity change, positive = activation",[18],2.41%
same,Potency,[4],inactive
same,Potency,[5],inactive
same,Potency,[6],inactive
same,Potency,[7],inactive
same,Potency,[8],inactive
same,Potency,[9],inactive
same,Potency,[10],inactive
same,max response,[11],16%
same,Potency,[19],inactive
same,Potency,[16],inactive
same,Potency,[13],inactive
same,Potency,[15],inactive
CCCC(C)C,Potency,[1],inactive
same,Potency,[2],inactive
same,outcome,[3],inactive
same,Potency,[20],inactive
same,Potency,[4],inactive
same,Potency,[6],inactive
same,Potency,[7],inactive
same,Potency,[8],inactive
same,Potency,[10],inactive
same,Potency,[19],inactive
same,Potency,[16],inactive
same,Potency,[13],inactive
same,Potency,[15],inactive
CC(Cc1cccc(C(F)(F)F)c1)NCCOC(=O)c1ccccc1 (centres undefined),Potency,[1],inactive
same,Potency,[2],inactive
same,outcome,[3],inactive
same,Potency,[4],inactive
same,Potency,[6],inactive
same,Potency,[7],inactive
same,Potency,[10],inactive
same,Potency,[12],inactive
same,Potency,[16],inactive
same,Potency,[15],inactive
CCCCC(CC)COCCCN (centres undefined),Potency,[1],inactive
same,Potency,[2],inactive
same,outcome,[3],inactive
same,"activity change, positive = activation",[18],-26.6%
same,Potency,[4],inactive
same,Potency,[6],inactive
same,Potency,[7],inactive
same,Potency,[8],inactive
same,Potency,[10],inactive
same,Potency,[19],inactive
same,Potency,[16],inactive
same,Potency,[13],inactive
same,Potency,[14],inactive
same,Potency,[15],inactive
O=C(Nc1ccccc1)OCC(CN1CCCCC1)OC(=O)Nc1ccccc1 (centres undefined),Potency,[1],inactive
same,Potency,[2],inactive
same,Potency,[20],inactive
same,Potency,[4],inactive
same,Potency,[5],21.3 µM (active)
same,Potency,[6],inactive
same,Potency,[7],inactive
same,Potency,[8],inactive
same,Potency,[12],inactive
same,Potency,[19],inactive
same,Potency,[15],inactive
CNCC[C@@H](Oc1ccccc1C)c1ccccc1,Potency,[1],inactive
same,Potency,[2],inactive
same,Potency,[20],inactive
same,"activity change, positive = activation",[18],-15.2% [at 42.5 µM]
same,Potency,[4],inactive
same,Potency,[5],inactive
same,Potency,[6],inactive
same,Potency,[7],inactive
same,Potency,[8],inactive
same,Potency,[9],inactive
same,Potency,[10],inactive
same,max response,[11],-5.29%
same,Potency,[12],inactive
same,Potency,[16],inactive
same,Potency,[13],inactive
same,Potency,[14],inactive
Cn1c(=O)c2c(ncn2CC(O)CO)n(C)c1=O (centres undefined),Potency,[1],inactive
same,Potency,[2],inactive
same,Potency,[20],inactive
same,Potency,[17],inactive
same,"activity change, positive = activation",[18],6.5% [at 42.5 µM]
same,Potency,[4],inactive
same,Potency,[5],inactive
same,Potency,[6],inactive
same,Potency,[7],inactive
same,Potency,[8],inactive
same,Potency,[10],inactive
same,max response,[11],2.79%
same,Potency,[12],inactive
same,Potency,[16],inactive
same,Potency,[14],inactive
same,Potency,[15],inactive
OC(CCN1CCCCC1)(c1ccccc1)C1CCCCC1 (centres undefined),Potency,[1],inactive
same,Potency,[2],inactive
same,Potency,[17],inactive
same,"activity change, positive = activation",[18],2.3% [at 42.5 µM]
same,Potency,[4],inactive
same,Potency,[6],inactive
same,Potency,[7],inactive
same,Potency,[8],inactive
same,Potency,[9],inactive
same,Potency,[10],inactive
same,max response,[11],-21.9%
same,Potency,[12],inactive
same,Potency,[16],inactive
same,Potency,[13],inactive
same,Potency,[14],inactive
same,Potency,[15],inactive
CN1CCC[C@@H]1c1cccnc1,Potency,[1],inactive
same,Potency,[2],inactive
same,Potency,[20],inactive
same,Potency,[4],inactive
same,Potency,[5],inactive
same,Potency,[6],inactive
same,Potency,[7],inactive
same,Potency,[8],inactive
same,Potency,[9],inactive
same,Potency,[10],inactive
same,max response,[11],7.25%
same,Potency,[12],inactive
same,Potency,[16],inactive
same,Potency,[13],inactive
same,Potency,[15],inactive
CN(C)CC[C@@H](c1ccc(Br)cc1)c1ccccn1,Potency,[1],inactive
same,Potency,[2],inactive
same,Potency,[20],inactive
same,Potency,[4],inactive
same,Potency,[5],inactive
same,Potency,[6],inactive
same,Potency,[7],inactive
same,Potency,[8],inactive
same,Potency,[10],inactive
same,max response,[11],-14.2%
same,Potency,[12],inactive
same,Potency,[16],inactive
same,Potency,[13],inactive
same,Potency,[14],inactive
same,Potency,[15],inactive
C=CC(=O)OCC(C)OCC(C)OCC(C)OC(=O)C=C (centres undefined),Potency,[1],inactive
same,Potency,[2],101 µM (active)
same,Potency,[5],43.6 µM (active)
same,Potency,[6],inactive
same,Potency,[8],54.9 µM (active)
same,Potency,[11],43.6 µM (active)
same,Potency,[12],inactive
same,Potency,[19],inactive
same,Potency,[16],54.9 µM (active)
same,Potency,[13],54.9 µM (active)
same,Potency,[14],49 µM (active)
same,Potency,[15],inactive
CC(C(=O)O)c1ccc(-c2ccccc2)c(F)c1 (centres undefined),Potency,[1],inactive
same,Potency,[2],inactive
same,Potency,[4],inactive
same,Potency,[6],inactive
same,Potency,[7],inactive
same,Potency,[8],inactive
same,Potency,[10],inactive
same,Potency,[12],inactive
same,Potency,[16],inactive
same,Potency,[13],54.9 µM (active)
same,Potency,[15],inactive
CCCCCCCC/C=C\CCCCCCCC(N)=O,Potency,[1],inactive
same,Potency,[2],inactive
same,Potency,[17],inactive
same,"activity change, positive = activation",[18],-4.69%
same,Potency,[4],inactive
same,Potency,[6],inactive
same,Potency,[7],inactive
same,Potency,[10],inactive
same,Potency,[19],inactive
same,Potency,[16],inactive
same,Potency,[13],24.5 µM (active)
same,Potency,[14],34.7 µM (active)
same,Potency,[15],inactive
C=C(C)C(=O)OC(C)C,Potency,[1],inactive
same,Potency,[2],inactive
same,Potency,[20],inactive
same,Potency,[4],inactive
same,Potency,[5],inactive
same,Potency,[6],inactive
same,Potency,[7],inactive
same,Potency,[8],inactive
same,Potency,[9],inactive
same,Potency,[10],inactive
same,max response,[11],6%
same,Potency,[12],inactive
same,Potency,[19],inactive
same,Potency,[16],inactive
same,Potency,[13],inactive
same,Potency,[14],inactive
same,Potency,[15],inactive
CC1CCc2cc(F)cc3c(=O)c(C(=O)O)cn1c23 (centres undefined),Potency,[1],inactive
same,Potency,[2],inactive
same,Potency,[20],inactive
same,Potency,[4],inactive
same,Potency,[5],inactive
same,Potency,[6],inactive
same,Potency,[7],inactive
same,Potency,[8],inactive
same,Potency,[9],inactive
same,Potency,[10],inactive
same,Potency,[12],inactive
same,Potency,[19],inactive
same,Potency,[16],inactive
same,Potency,[13],inactive
same,Potency,[15],inactive

# — PubChem BioAssay (Tox21)
